Results on 15 compounds are retold here after PubChem BioAssay (NCI).

About 83,000 compounds went through this panel and 20% of them were active in at least one assay; those are over-represented in the sample as a whole.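 In brief: 96-well plates, 48 h treatment, single concentration, percent growth endpoint.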 A number with no mark means an inactive call. Calls of active or inactive are those of the source. Rule for the calls: active = growth percent below 10; inactive = the rest.

The test system of the assay is MDA-MB-468 breast. The assay can be described thus: NCI-60 one-dose screen, 48 h (100 = growth as untreated, 0 = no growth, -100 = all killed). Conditions: 10 µM unless noted.
As to `Clc1ccc(/C=N\N=C\c2ccc(Cl)c(Cl)c2)cc1Cl`, the growth was 78.5%.

Turning to `Nc1ncc(C#Cc2cncc(NC(=O)c3cccc(C(F)(F)F)c3)c2)c2cccnc12`, the growth was 92.5%. With `COc1cc2cc(NCc3ccc(Cl)cc3)nc(C)c2cc1OC`, the growth was 63.4%. As to `CC(=O)OC(C)C(=O)NCC(C)O` (stereo not given), the growth was 105%. As to `Cc1ccc2nc(NC(=O)CSc3nc(Cl)c(C#N)c(-c4ccccc4)n3)sc2c1`, the growth was 87.5%. Turning to `Cc1ccc2nc3[nH]c(=O)[nH]c(=O)c3c(N)c2c1`, the growth is 88.3%. As for `COC(=O)c1cncc(C(=O)Nc2ccc(-n3cnc4ccccc43)cc2)c1`, the growth was 101%. As to `O=C(Nc1cc(Cl)cc(Cl)c1)Nc1ccc2oc(=O)ccc2c1`, the growth is 15.7%. Turning to `COc1ccc2c(c1)cn1c3ccc(OC)cc3[nH]c(=O)c21`, the growth was -12% (active). For `COc1cc(C2CC(=O)Nc3c2c(C)nn3-c2nc3ccccc3[nH]2)cc2c1OCC(=O)N2` (stereo not given), the growth is 57.1%. For the compound `c1ccc(OCCC[P+](c2ccccc2)(c2ccccc2)c2ccccc2)cc1`, the growth was -7.95% (active). In the case of `COc1ccc(CCN2C(=O)CCSC2=S)cc1OC`, the growth is 19.8%. The result for `Cc1nn(-c2ccccc2)c2c1C(c1ccc([N+](=O)[O-])cc1)C(C#N)=C(N)O2` (stereo not given) reads 108%; that for `Cc1nc2sc(C(=O)Nc3cccc(Cl)c3C)c(N)c2cc1C(=O)c1ccccc1`, -4.28% (active).

Turning to `CN(Cc1ccccc1)c1nc(Cl)c(C2CC(c3ccc4c(c3)OCO4)=NN2c2cc(Cl)cc(Cl)c2)s1` (stereo not given), the growth is 103%.
